CHRM1 agonist: human M1 muscarinic receptor agonists, primary screen, Fluo-8 calcium fluorescence, CHO-K1 cells, HTS | Muscarinic acetylcholine receptor M1 (Homo sapiens), P11229 | activation, % at 3 µM | CHO-K1 hM1, agonist mode; 0% DMSO, 100% acetylcholine EC100 | actives 0.33% (n = 360,000);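 active = activation above the run's mean compound activation plus 3 SD, cut at about 16% in these data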;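 also: peak over basal fluorescence ratio within a 140 s kinetic read after compound addition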
Target sequence (P11229 whole entry, looked up): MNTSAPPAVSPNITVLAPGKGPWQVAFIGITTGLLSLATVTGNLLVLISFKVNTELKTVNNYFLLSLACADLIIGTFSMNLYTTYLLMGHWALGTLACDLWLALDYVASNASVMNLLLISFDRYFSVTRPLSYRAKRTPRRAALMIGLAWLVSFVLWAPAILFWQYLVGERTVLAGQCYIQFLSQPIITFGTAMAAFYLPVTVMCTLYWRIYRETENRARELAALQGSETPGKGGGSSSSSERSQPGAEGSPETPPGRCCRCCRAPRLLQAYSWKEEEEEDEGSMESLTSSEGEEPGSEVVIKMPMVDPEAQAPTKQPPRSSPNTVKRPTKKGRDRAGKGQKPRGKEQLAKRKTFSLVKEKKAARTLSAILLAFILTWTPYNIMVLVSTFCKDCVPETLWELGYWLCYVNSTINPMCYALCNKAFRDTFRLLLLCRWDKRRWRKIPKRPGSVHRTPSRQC
CHO-K1 Ca ag: counter-screen for M1 agonists: effect in parental CHO-K1 cells | activation, % at 3 µM | actives 0.48% (n = 360,000) | Fluo-8 calcium fluorescence; scaled to maximal ATP response, vehicle zero | AID 602248, 2012; in the data active = activation above about 15%;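 also: untransfected CHO-K1 host cells lacking M1 receptor as counterscreen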
CHO-K1 Ca antag: counter-screen for M1 antagonists: effect in parental CHO-K1 cells; ATP-induced calcium, Fluo-8 fluorescence; inhibition, % at 3 µM; actives 0.6% (n = 360,000);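 active = inhibition above a per-plate cutoff, the plate's mean sample inhibition plus 3 SD, cut at about 24% in these data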;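 also: 0% = DMSO plus EC80 ATP and 100% = DMSO alone without ATP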
M1 PAM parental: nonselective calcium activators in parental CHO-K1 cells, primary screen, counter-screen for M1 PAM project, cell-based, Fluo-8 calcium fluorescence, full deck, 1536-well; ATP EC20; 0% at ATP EC20, 100% at ATP max; activation, % at 3 µM; actives 0.02% (n = 360,000); AID 602247, 2012;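 active = activation above the run cutoff, the mean activation of all test compounds plus 3 SD, cut at about 40% in these data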;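 also: peak over basal fluorescence ratio in a 140 s read after ATP addition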
M1 PAM: human M1 muscarinic receptor positive allosteric modulators, primary screen, CHO-K1 cells, Fluo-8 calcium fluorescence, 1536-well. CHO-K1 hM1, ACh EC20; 0% = ACh EC20, 100% = maximal ACh. Muscarinic acetylcholine receptor M1 (Homo sapiens), P11229. actives 0.088% (n = 360,000). activation, % at 3 µM; in the data active = activation above about 19%, passing the limit was not always enough
CHRM1 antagonist: human M1 muscarinic receptor antagonists, primary screen, CHO-K1 cells, Fluo-8 calcium fluorescence, 1536-well | CHO-K1 hM1, ACh EC80 antagonist | inhibition, % at 3 µM | actives 1.3% (n = 360,000);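 active = percent inhibition above its own plate's cutoff, namely the mean of that plate's compound wells plus 3 SD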;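 also: peak over basal fluorescence ratio during 140 s after agonist addition; 0% = ACh EC80 plus DMSO and 100% = DMSO alone without agonist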
Numbers without * were called inactive; . = not tested or not shown. This is a sample that favours compounds with a hit; in the whole collection about 2.4% have one here.

SMILES | CHRM1 agonist | CHO-K1 Ca ag | CHO-K1 Ca antag | M1 PAM parental | M1 PAM | CHRM1 antagonist
CCOC(=O)C1=CNS(=O)(=O)NC1c1ccc(OC(C)=O)cc1 (stereo unspecified) | -2.0 | -0.4 | -18.7 | 19.4 | 6.5 | -8.9
CCOC(=O)C1CCN(C(=O)COC(=O)/C=C/c2ccccc2)CC1 | 4.7 | 0.0 | -4.1 | 1.1 | 12.2 | -9.9
CC(C)Cn1c(N)c(C(=O)COC(=O)CC23CC4CC(CC(C4)C2)C3)c(=O)n(C)c1=O | -1.2 | 0.0 | 16.0 | -3.1 | -3.0 | 32.7*
O=C(CNC(=O)c1ccccc1F)NCCc1ccccc1F | -2.5 | -0.1 | 6.3 | -13.8 | -10.0 | 27.9*
Cc1c(N2C(=O)c3ccc(Br)cc3C2=O)c(=O)n(-c2ccccc2)n1C | -2.9 | 0.1 | -1.8 | 14.0 | -18.5 | 73.8*
CC1(C)CC(C(CCN(Cc2ccccc2)C(=O)c2ccco2)c2ccc(F)cc2)CCO1 (stereo unspecified) | -3.2 | 4.5 | 4.4 | 12.3 | -18.7 | 36.1*
O=C(C[N+]1(CC#Cc2ccccc2)CCCCC1)c1ccc(Cl)cc1 | -15.6 | 0.4 | -14.9 | 8.3 | -38.1 | 52.4*
Cc1cc(C(=O)Nc2cccc(-c3ccc(N4CCOCC4)nn3)c2)ccc1[N+](=O)[O-] | -2.8 | 4.6 | 17.5 | -9.1 | -16.5 | 35.2*
COCCOC(=O)c1[nH]c2c(c1C)C(=O)CC(c1ccc(OC)c(OC)c1)C2 (stereo unspecified) | 2.8 | 1.5 | 21.6 | -0.5 | -4.6 | 14.7
CCN(CC)S(=O)(=O)c1cc(NC(=O)NCCCl)ccc1C | -3.3 | 0.3 | -7.6 | 7.0 | 3.0 | 2.1
COCc1cc(=O)[nH]c(/N=C(\N)Nc2cccc(Cl)c2)n1 | 0.0 | 0.5 | 10.5 | -14.4 | 9.4 | -2.4
O=C(C[N+]1(CC#Cc2ccccc2)CCCCC1)c1ccccc1 | -6.0 | -0.1 | 3.2 | -13.7 | -15.8 | 44.2*
N=c1nc2n(cc1F)C1OC(CO)C(O)C1O2 (stereo unspecified) | 4.6 | 0.6 | -10.5 | 24.0 | 7.4 | -13.2
O=C(NC1CCCC1)C(c1ccccc1F)N(C(=O)Cc1cccs1)c1ccc2c(c1)OCCO2 (stereo unspecified) | -3.8 | 23.9* | 3.4 | 11.9 | -9.1 | 11.2
O=C(NCc1cccnc1)C(=O)NCC1OCCN1S(=O)(=O)c1ccccc1 (stereo unspecified) | -5.9 | 0.0 | -2.2 | 9.1 | -8.7 | 10.9
Cn1nc(C(C)(C)C)cc1C(=O)N1CCCCC1c1cc(C(=O)Nc2ccccc2Cl)no1 (stereo unspecified) | -1.7 | 0.9 | 24.1* | -10.3 | 2.1 | -1.2
CCc1ccc(-c2nc(SCC(=O)N(CC)C3CCS(=O)(=O)C3)n[nH]2)cc1 (stereo unspecified) | -4.2 | 0.6 | -6.5 | 10.5 | 8.6 | -12.7
COc1cccc(OCc2cc(C(=O)N3CCN(c4ccccc4OC)CC3)no2)c1 | -2.9 | 5.3 | -21.5 | 7.4 | -3.3 | -6.4
CCOC(=O)C1CCCN(C/C(O)=C(\C#N)c2nc(-c3ccc(Cl)cc3)cs2)C1 (stereo unspecified) | 25.4* | 0.0 | 3.5 | -6.2 | -9.6 | 7.9
O=C(N1CCc2[nH]c3ccccc3c2C1)C(F)(F)F | 45.7* | -0.1 | 7.7 | -13.5 | -11.6 | 7.6
C[N+]1(CC(=O)Nc2ccccc2Cl)CCN(C(=O)c2cccs2)CC1 | -4.8 | 0.3 | -19.1 | 15.7 | -12.2 | 33.3*
CC(=O)[C@@]1(O)CC[C@H]2[C@@H]3CCC4=CC(=O)CC[C@]4(C)[C@H]3[C@@H](O)C[C@@]21C | 1.6 | 0.3 | 6.4 | -8.3 | 6.7 | -20.2
COc1ccc(S(N)(=O)=O)cc1C(=O)OCCCOC(=O)c1cc(S(N)(=O)=O)ccc1OC | -2.0 | 0.4 | -6.6 | 14.7 | 10.1 | -10.7
O=C(c1cccc(C(F)(F)F)c1)C1CCCN(Cc2cccc(OCCO)c2)C1 (stereo unspecified) | -11.4 | 3.6 | 9.1 | -1.8 | -30.9 | 38.7*
COc1ccc(-c2csc(N(CCCN(C)C)C(=O)c3ccccc3C)n2)cc1 | -8.5 | 2.5 | -12.4 | 16.4 | -15.6 | 13.9
SMILES | CHRM1 agonist | CHO-K1 Ca ag | CHO-K1 Ca antag | M1 PAM parental | M1 PAM | CHRM1 antagonist
COc1ccc(Cl)cc1NC(=O)Cn1c(C)csc1=O | -3.4 | 0.2 | -15.2 | 0.4 | 3.2 | -0.3
Cc1c(C(=O)Nc2ccc3c(c2)OCCO3)sc2nc(-c3ccccc3)cn12 | 0.2 | 15.0 | 9.1 | -10.1 | -24.5 | 41.7*
Cc1ccc(S(=O)(=O)Nc2ccccc2C(=O)Nc2nc(-c3ccc(F)cc3)cs2)cc1 | -1.0 | 15.9* | 25.8* | 4.7 | -16.7 | 35.4
CCc1nc2ccc(C(=O)NCCNC(C)=O)cn2c1N(CCC(C)C)CCN(C)C | -4.3 | 0.3 | 11.1 | -9.7 | -1.2 | -3.2
Cc1ccc(OCC(=O)Nc2ccncc2)c(C)c1 | 3.2 | 9.2 | 29.1* | -23.7 | -4.0 | 18.2
CC1C(=O)N(Cc2cn(CCC3OCCCO3)nn2)CCS(=O)(=O)N1Cc1ccc(-c2ccncc2)cc1 (stereo unspecified) | -5.9 | 1.8 | -13.9 | 22.0 | 11.1 | -16.3
CCNCCOC(c1ccccc1)c1ccccc1 | -6.1 | 0.9 | -8.0 | 15.4 | -24.6 | 26.3*
O=C(NCCc1cn[nH]c1)c1ccc2oc(CCc3ccccc3)nc2c1 | 2.5 | 1.8 | -4.2 | 9.4 | 17.3 | -28.3
CC1(C(=O)NS(=O)(=O)c2ccc3c(c2)CCO3)CCN1C(=O)c1ccccc1CCc1ccccc1 (stereo unspecified) | -3.7 | 0.3 | -5.5 | 12.5 | 11.0 | -18.0
CC(=O)c1cccc(NC(=O)C(C)OC(=O)/C=C/c2cccs2)c1 (stereo unspecified) | -4.0 | 2.9 | -9.1 | 1.6 | -1.0 | 2.6
CC1(O)c2ccccc2C(=O)N1Cc1ccccc1 (stereo unspecified) | -6.7 | -0.6 | 27.1* | -6.0 | 6.3 | 1.4
CCN1CCN(C(=O)NCc2ccccc2)CC1 | -4.8 | 0.3 | -3.8 | 14.1 | 9.5 | -11.6
Cc1ccc(CCNC(=O)c2ccc(CS(=O)(=O)Cc3ccc(F)cc3)o2)cc1 | 0.7 | 2.0 | -14.3 | 3.0 | 10.1 | -5.8
COC(=O)C1CCN(C(=O)COC(=O)c2cc(-c3cccs3)nn2-c2ccccc2)CC1 | -7.8 | 0.6 | 0.9 | -21.7 | -15.2 | 16.0
COc1ccc(-c2csc(N(CCCN(C)C)C(=O)c3ccccc3Cl)n2)cc1 | -9.1 | 2.9 | -15.8 | 10.8 | -27.7 | 52.7*
Cc1ccccc1NC(=O)Cn1nc(-c2ccccc2)nc1-c1ccccc1 | 1.2 | -0.2 | 24.2* | -6.5 | 9.9 | -2.6
CCCC[C@@H]1Cc2[nH][nH]c(=O)c2[C@H](c2cccc3ccccc23)O1 | . | 2.7 | -21.2 | 17.4 | . | .
CC(CCCN(C)C)C(Cc1ccccc1)c1ccccc1 (stereo unspecified) | -7.5 | 4.6 | -12.1 | 24.5 | -24.0 | 80.2*

Bioassay records deposited in PubChem BioAssay by The Scripps Research Institute Molecular Screening Center.
